Compounds without any hit were thinned out: in the full panel of roughly 79,000, 15% have a hit. Active and inactive are the calls of the source. Cut-off read from the data, not from the text of the source: active = growth inhibition above about 70%; inactive = the rest.
Tests used:
[1] = NCI Yeast Anticancer Drug Screen. Data for the rad52 strain (AID 147);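 note: 0% = growth of vehicle-treated control cultures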; conditions: S. cerevisiae rad52 mutant growth inhibition, hits give high values
Method in brief: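 Compounds are applied to a genetically defined yeast strain lacking normal DNA damage repair, and inhibition of growth is expressed relative to cultures given vehicle only.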

[2] = NCI Yeast Anticancer Drug Screen. Data for the wt1 strain (AID 149);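 note: 0% = growth of vehicle-treated wt1 cultures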; conditions: S. cerevisiae wt1 strain (SPY 50644) growth inhibition, hits give high values
Method in brief: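 wt1 yeast, compound-treated; % growth inhibition vs vehicle control.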

[3] = NCI Yeast Anticancer Drug Screen. Data for the rad50EPP+ strain (AID 151);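 note: 0% = growth of vehicle-treated control cultures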; conditions: S. cerevisiae rad50 mutant strain, hits give high values
Method in brief: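 Compounds were applied to the rad50EPP+ yeast strain, which bears a defined DNA repair alteration, and growth inhibition was determined relative to vehicle-treated cultures.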

[4] = NCI Yeast Anticancer Drug Screen. Data for the mgt1 strain (AID 153); conditions: S. cerevisiae mgt1 mutant growth inhibition, hits give high values
Method in brief: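 Strain: mgt1 yeast, one of a set carrying defined DNA damage repair or cell cycle control alterations. Compound-treated growth compared with vehicle.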

[5] = NCI Yeast Anticancer Drug Screen. Data for the rad50 strain (AID 155);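 note: 0% = growth of vehicle-only cultures of the same strain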; conditions: S. cerevisiae rad50 strain growth inhibition, hits give high values
Method in brief: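 Genetically altered yeast (DNA repair pathway); compound treatment; growth inhibition vs vehicle ctrl.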

[6] = NCI Yeast Anticancer Drug Screen. Data for the mec2-1 strain (AID 157); conditions: S. cerevisiae mec2-1 strain, hits give high values
Method in brief: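 Strain: mec2-1 (DNA repair/cell cycle alteration). Compound exposure, then growth measured; inhibition expressed relative to vehicle.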

[7] = NCI Yeast Anticancer Drug Screen. Data for the rad14 strain (AID 159);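 note: 0% = growth of vehicle-treated control cultures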; conditions: S. cerevisiae rad14 strain growth inhibition, hits give high values
Method in brief: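 Test compounds were applied to a repair-deficient yeast strain. Its growth was then compared with that of cultures given vehicle alone, and inhibition was expressed relative to those controls.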

[8] = NCI Yeast Anticancer Drug Screen. Data for the sgs1 mgt1 strain (AID 161);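 note: 0% = growth of cultures given vehicle only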; conditions: S. cerevisiae sgs1 mgt1 strain, hits give high values
Method in brief: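 Genetically altered yeast, compound exposure, growth inhibition relative to vehicle.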

[9] = NCI Yeast Anticancer Drug Screen. Data for the CLN2oe strain (AID 163);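 note: 0% = growth of vehicle-only control cultures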; conditions: S. cerevisiae CLN2oe strain, hits give high values
Method in brief: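 Growth of a genetically modified yeast strain is measured after compound exposure and compared with cultures given vehicle alone.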

[10] = NCI Yeast Anticancer Drug Screen. Data for the cln2 rad14 strain (AID 165);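 note: 0% = growth equal to vehicle treated cultures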; conditions: S. cerevisiae cln2 rad14 strain, hits give high values
Method in brief: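 Compounds are applied to the cln2 rad14 yeast strain, and growth is then compared with that of vehicle-treated cultures to give inhibition.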

[11] = NCI Yeast Anticancer Drug Screen. Data for the bub3 strain (AID 167); conditions: S. cerevisiae bub3 mutant strain, hits give high values
Method in brief: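 Yeast carrying a defined mutation is treated with each compound, and growth is compared with that of vehicle-exposed cells to give inhibition.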

[12] = NCI Yeast Anticancer Drug Screen. Data for the wt2 strain (AID 169);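 note: 0% = growth of vehicle-treated yeast cultures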; conditions: S. cerevisiae wt2 strain growth inhibition, hits give high values
Method in brief: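 This strain belongs to a panel of yeast strains with defined genetic alterations in DNA damage repair or cell cycle control. Compounds are applied, and growth inhibition is measured against vehicle-treated cultures.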

[13] = NCI Yeast Anticancer Drug Screen. Data for the mlh1 strain (AID 171);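 note: 0% = growth of vehicle-treated control cultures of the same strain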; conditions: S. cerevisiae mlh1 strain growth inhibition, hits give high values
Method in brief: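 Growth of the mutant yeast strain after compound exposure, expressed as inhibition relative to vehicle-only controls.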

[14] = NCI Yeast Anticancer Drug Screen. Data for the sgs1 strain (AID 173);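 note: 0% = growth of vehicle-only control cultures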; conditions: S. cerevisiae sgs1 mutant, hits give high values
Method in brief: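 Growth of a yeast strain bearing a defined genetic alteration is measured after compound treatment. Inhibition is expressed relative to vehicle-only controls.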

[15] = NCI Yeast Anticancer Drug Screen. Data for the mlh1 rad18 strain (AID 175); conditions: S. cerevisiae mlh1 rad18 strain growth inhibition, hits give high values
Method in brief: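 Read-out is yeast growth inhibition, calculated against vehicle-only controls. The compound was applied to a strain engineered with DNA damage repair alterations.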

[16] = NCI Yeast Anticancer Drug Screen. Data for the rad18 strain (AID 177); conditions: S. cerevisiae rad18 mutant growth inhibition, hits give high values
Method in brief: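 Growth of the mutant yeast strain after compound exposure, normalised to vehicle-only cultures.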

[17] = at 5.0 µM (retest, dose inferred, filed as 0.5)
[18] = at 50.0 µM (retest, dose inferred, filed as 5.0)

Measured: growth inhibition

COc1cccc2nc3ccccc3nc12
active: [1]; at 33.0 µM 90% | [1]; at 100.0 µM 97% | [2]; at 100.0 µM 91% | [3]; at 33.0 µM 79% | [3]; at 100.0 µM 94% | [4]; at 33.0 µM 75% | [4]; at 100.0 µM 95% | [5]; at 33.0 µM 91% | [5]; at 50.0 µM 83.6% | [5]; at 100.0 µM 97% | [6]; at 100.0 µM 89% | [7]; at 100.0 µM 82% | [9]; at 100.0 µM 91% | [11]; at 100.0 µM 94% | [12]; at 100.0 µM 96% | [13]; at 100.0 µM 97% | [14]; at 100.0 µM 88% | [16]; at 33.0 µM 84% | [16]; at 100.0 µM 95%
inactive: [1]; at 1.2 µM 1% | [1]; at 3.7 µM 7% | [1]; at 11.0 µM 34% | [2]; at 1.2 µM -2% | [2]; at 3.7 µM -2% | [2]; at 11.0 µM 3% | [2]; at 33.0 µM 45% | [3]; at 1.2 µM 1% | [3]; at 3.7 µM 8% | [3]; at 11.0 µM 34% | [4]; at 1.2 µM 1% | [4]; at 3.7 µM 1% | [4]; at 11.0 µM 6% | [5]; at 1.2 µM 2% | [5]; at 3.7 µM 15% | [5]; [17] -22% | [5]; at 11.0 µM 45% | [5]; [18] 65% | [6]; at 1.2 µM -2% | [6]; at 3.7 µM 2% | [6]; [17] -5% | [6]; at 11.0 µM 4% | [6]; at 33.0 µM 35% | [6]; [18] 17% | [6]; at 50.0 µM 31.3% | [7]; at 1.2 µM -2% | [7]; at 3.7 µM 0% | [7]; at 11.0 µM 2% | [7]; at 33.0 µM 30% | [8]; [17] -19% | [8]; [18] 5% | [8]; at 50.0 µM 4.55% | [9]; at 1.2 µM 0% | [9]; at 3.7 µM 1% | [9]; at 11.0 µM 1% | [9]; at 33.0 µM 48% | [10]; [17] -14% | [10]; [18] 18% | [10]; at 50.0 µM 9.4% | [11]; at 1.2 µM 1% | [11]; at 3.7 µM -11% | [11]; [17] -25% | [11]; at 11.0 µM 2% | [11]; at 33.0 µM 56% | [11]; [18] 19% | [11]; at 50.0 µM 24.9% | [12]; at 1.2 µM -2% | [12]; at 3.7 µM -1% | [12]; at 11.0 µM 8% | [12]; at 33.0 µM 50% | [13]; at 1.2 µM 0% | [13]; at 3.7 µM 3% | [13]; at 11.0 µM -2% | [13]; at 33.0 µM 51% | [14]; at 1.2 µM -6% | [14]; at 3.7 µM -8% | [14]; at 11.0 µM 0% | [14]; at 33.0 µM 38% | [15]; [17] -3% | [15]; [18] 36% | [15]; at 50.0 µM 43.1% | [16]; at 1.2 µM -3% | [16]; at 3.7 µM -2% | [16]; at 11.0 µM 16%

Cc1c(C2=C(Br)C(=O)N(C)C2=O)c(=O)n(C)c(=O)n1C
active: [1]; at 100.0 µM 87% | [2]; at 100.0 µM 73% | [4]; at 100.0 µM 91% | [5]; at 33.0 µM 78% | [5]; at 50.0 µM 81.9% | [5]; at 100.0 µM 91% | [6]; at 100.0 µM 94% | [7]; at 100.0 µM 91% | [11]; at 100.0 µM 91% | [12]; at 100.0 µM 95% | [13]; at 100.0 µM 97% | [14]; at 100.0 µM 94% | [15]; [18] 84% | [15]; at 50.0 µM 91.7% | [16]; at 11.0 µM 75% | [16]; at 33.0 µM 88% | [16]; at 100.0 µM 96%
inactive: [1]; at 1.2 µM 11% | [1]; at 3.7 µM 26% | [1]; at 11.0 µM 51% | [1]; at 33.0 µM 67% | [2]; at 1.2 µM 4% | [2]; at 3.7 µM 13% | [2]; at 11.0 µM 23% | [2]; at 33.0 µM 35% | [3]; at 1.2 µM 0% | [3]; at 3.7 µM -2% | [3]; at 11.0 µM -2% | [3]; at 33.0 µM 1% | [3]; at 100.0 µM 3% | [4]; at 1.2 µM -1% | [4]; at 3.7 µM 0% | [4]; at 11.0 µM 8% | [4]; at 33.0 µM 23% | [5]; at 1.2 µM 6% | [5]; at 3.7 µM 15% | [5]; [17] 10% | [5]; at 11.0 µM 46% | [5]; [18] 55% | [6]; at 1.2 µM 7% | [6]; at 3.7 µM 15% | [6]; [17] -3% | [6]; at 11.0 µM 26% | [6]; at 33.0 µM 45% | [6]; [18] 20% | [6]; at 50.0 µM 56.1% | [7]; at 1.2 µM 5% | [7]; at 3.7 µM 13% | [7]; at 11.0 µM 28% | [7]; at 33.0 µM 47% | [8]; [17] 0% | [8]; [18] 5% | [8]; at 50.0 µM 58.6% | [9]; at 1.2 µM -2% | [9]; at 3.7 µM 0% | [9]; at 11.0 µM 1% | [9]; at 33.0 µM 10% | [9]; at 100.0 µM 44% | [10]; [17] 20% | [10]; [18] -14% | [10]; at 50.0 µM 3.95% | [11]; at 1.2 µM 1% | [11]; at 3.7 µM 4% | [11]; [17] 6% | [11]; at 11.0 µM 18% | [11]; at 33.0 µM 47% | [11]; [18] 57% | [11]; at 50.0 µM 28.1% | [12]; at 1.2 µM 0% | [12]; at 3.7 µM 3% | [12]; at 11.0 µM 11% | [12]; at 33.0 µM 39% | [13]; at 1.2 µM 0% | [13]; at 3.7 µM 3% | [13]; at 11.0 µM 13% | [13]; at 33.0 µM 48% | [14]; at 1.2 µM 2% | [14]; at 3.7 µM 11% | [14]; at 11.0 µM 22% | [14]; at 33.0 µM 60% | [15]; [17] 4% | [16]; at 1.2 µM 17% | [16]; at 3.7 µM 46%
